Records with an inconclusive call do not appear. Where a call stands in place of a potency, no number is given. The source made the active and inactive calls. The call rests on the fitted dose curve; in most records, active means well fitted activation curve with a large enough effect; inconclusive means small, poorly fitted or top-dose-only effect; inactive means flat fitted curve, though single readings scatter.

From PubChem BioAssay (Tox21) come the findings set out here.

The nature of the assay: qHTS assay to identify small molecule phospholipidosis (PLD) inducers (AID 1259344). The note with it: HepG2 phospholipidosis, LipidTOX Red imaging, 24 h; series mostly up to 38.3 µM. The gist of the method: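 HepG2 cells grown on collagen I take up LipidTOX Red while exposed to compound for 24 h; after fixation they are imaged at 20x and pit metrics are extracted.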
In general terms: Quantitative high-throughput screening tests each substance at several concentrations.
For `CC(C)=CCN1CC[C@]2(C)c3cc(O)ccc3C[C@H]1[C@H]2C`, the PLD induction was -0.374% [at 3.15 µM] (inactive).
As to `CN[C@@]1(c2ccccc2Cl)CCCCC1=O`, the PLD induction was -4.46% [at 7.66 µM] (inactive).
Regarding `CCNC1(c2cccs2)CCCCC1=O` (centres undefined), the Potency entry is “inactive”.
On to `CNC(C)CC1CCCCC1` (centres undefined), for which the Potency result was “inactive”.
Still for that read-out and setting: to `CCC1(c2ccccc2)C(=O)NC(=O)N(C)C1=O` (centres undefined) belongs “inactive”.
Consider `COc1cc([C@@H]2c3cc4c(cc3[C@@H](O)[C@H]3COC(=O)[C@H]23)OCO4)cc(OC)c1O`, for which the Potency entry was “inactive”.
Same read-out and setting: to `CN1CC[C@@]23CCCC[C@@H]2[C@@H]1Cc1ccc(O)cc13` belongs “inactive”; to `CNC(C)Cc1ccccc1` (centres undefined), “inactive”.
Take `CN[C@@H](C)Cc1ccccc1`: the Potency entry was “inactive”.
Take `CCCCNC(C)(C)[P+](=O)O`: the Potency result was “inactive”.
Consider `O=C1C[C@@H]2OCC=C3CN4CC[C@]56c7ccccc7N1[C@H]5[C@H]2[C@H]3C[C@H]46` (tested in a mixture with another compound), for which the Potency result was “inactive”.
Take `O=c1ccc2cc(O[C@@H]3O[C@H](CO)[C@@H](O)[C@H](O)[C@H]3O)c(O)cc2o1`: the Potency entry was “inactive”.
With `C/C=C(\CC)C(=O)NC(N)=O`, the Potency result was “inactive”.
On the same count and under the same terms, to `C[C@]12CCC(=O)C[C@@H]1CC[C@@H]1[C@@H]2CC[C@@]2(C)[C@H]1CC[C@]2(C)O` belongs “inactive”; to `Cc1nnc2n1-c1ccc(Cl)cc1C(c1ccccc1)=NC2`, “inactive”; to `N#CC(C#N)=Cc1cc(O)c(O)c(O)c1`, “inactive”.
As for `CCCSc1cc(OC)c(CCN)cc1OC`, the Potency result is “inactive”.
Regarding `O=C(O)CCCO`, the Potency entry is “inactive”.
Same read-out and setting: to `Oc1ccc2c3c1O[C@H]1[C@@H](O)C=C[C@H]4[C@H](C2)NCC[C@@]341` belongs “inactive”.
